TLR9-MyD88 inh = inhibitors of human TLR9-MyD88 binding. Q9NR96+Q99836. CHO BLA complementation TLR9-MyD88, CCF4 FRET ratio. inhibition, % at 4.98 µM. 0.21% of 340,000 active;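 active = inhibition above the mean over all tested compounds plus 3 SD, cut at about 21% in these data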;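 note: 0% = DMSO only wells and 100% = clavulanate BLA inhibitor control wells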
NOD2-RIPK2 inh = blocks binding of human NOD2 to RIPK2; O43353; CHO BLA complementation NOD2-RIPK2, CCF4 ratio; inhibition, % at 4.98 µM; 0.38% of 360,000 active; AID 624267; in the data active = inhibition above about 21%;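 note: 0% = vehicle only and 100% = reference blocker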
TLR4-MyD88 BLA = TLR4-MyD88 interaction inhibition in cells. O00206+Q99836. HeLa CL3-4 TLR4/MyD88 BLA complementation, FRET ratio. inhibition, % at 8.4 µM. 0.18% of 200,000 active. AID 861; in the data active = inhibition above about 25%;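 note: 0% = vehicle and 100% = reference inhibitor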
Granule exo inh = blocks lytic granule exocytosis; TALL-104 LAMP-1 surface exposure, flow cytometry; cells stimulated with thapsigargin and PMA; inhibition, % at 10 µM; 0.66% of 360,000 active; AID 651702;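 active = inhibition above about 55%, limit read from the data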
B2AR ag = agonists of human beta-2 adrenergic receptor inducing internalization; P07550; Am2.2-beta2AR cells, FAP receptor internalization, flow cytometry; response, % (test concentration not listed); 0.43% of 340,000 active;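 active = response above a set limit, near 3 SD of response in nonfluorescent compounds, cut at about 42% in these data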
ABHD5 PLIN5 PPI = ABHD5-PLIN5 protein interaction inhibition; Q00G26+Q8WTS1; Split G. princeps luciferase complementation, luminescence, 4 h; inhibition, % at 4 µM; 0.78% of 360,000 active; AID 602281;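 active = inhibition above the mean inhibition across every tested compound plus 3 SD, cut at about 22% in these data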;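 note: 0% = DMSO only wells and the 100% control is not disclosed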
ABHD5-PLIN5 conf = ABHD5-PLIN5 interaction inhibition, confirmed; shares compounds with ABHD5 PLIN5 PPI; biochemical ABHD5-PLIN5 interaction, luminescence; inhibition, % at 4 µM; 67% of 2,200 active; AID 651612; in the data active = inhibition above about 23%;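 note: 0% = DMSO vehicle wells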
HNF4 counter = active in HNF4 split-luciferase counter-screen for ABHD5-PLIN5 inhibitors. AID 651674. HNF4 dimerization, luminescence, biochemical. inhibition, % at 4 µM. shares compounds with ABHD5 PLIN5 PPI. 77% of 2,200 active;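 active = mean inhibition across replicate wells exceeding the computed hit threshold, cut at about 13% in these data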;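 note: light from luciferase halves that rejoin when HNF4 fusion proteins dimerize; 0% = DMSO only wells and the 100% control is not given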
Target sequence (P41235 whole entry, looked up, the tested form may be a part): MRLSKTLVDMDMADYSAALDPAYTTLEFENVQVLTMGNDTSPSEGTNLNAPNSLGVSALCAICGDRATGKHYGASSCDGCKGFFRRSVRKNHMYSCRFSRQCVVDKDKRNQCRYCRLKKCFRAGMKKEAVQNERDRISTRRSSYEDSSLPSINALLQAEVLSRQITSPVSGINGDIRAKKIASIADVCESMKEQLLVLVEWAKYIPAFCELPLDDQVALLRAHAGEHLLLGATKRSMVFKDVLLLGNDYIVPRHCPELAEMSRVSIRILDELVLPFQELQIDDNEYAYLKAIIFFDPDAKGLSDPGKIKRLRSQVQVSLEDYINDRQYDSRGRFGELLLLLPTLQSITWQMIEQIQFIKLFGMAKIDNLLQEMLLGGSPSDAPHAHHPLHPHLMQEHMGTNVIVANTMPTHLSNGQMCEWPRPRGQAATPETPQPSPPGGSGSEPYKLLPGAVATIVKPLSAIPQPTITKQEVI
An asterisk follows results filed as active. Most compounds without a hit are left out; they make up all but 2% or so of the library.

For COc1ccc(Oc2ccc(/C=C/C(=O)c3ccc(O)cc3)cc2[N+](=O)[O-])cc1 the results were TLR9-MyD88 inh 1, NOD2-RIPK2 inh -48, TLR4-MyD88 BLA -12, Granule exo inh 6, B2AR ag 40, ABHD5 PLIN5 PPI 28*, ABHD5-PLIN5 conf 80* and HNF4 counter 65*.
COc1cccc(S(=O)(=O)N(C)C[C@H]2OCc3cnnn3CCCC(=O)N([C@H](C)CO)C[C@@H]2C)c1 was read as TLR9-MyD88 inh -11, NOD2-RIPK2 inh -10, Granule exo inh 3 and ABHD5 PLIN5 PPI -1.
For CN1C/C(=C/c2ccsc2)C(=O)/C(=C/c2ccsc2)C1 the results were TLR9-MyD88 inh -5, NOD2-RIPK2 inh -8, TLR4-MyD88 BLA -11, Granule exo inh 27, B2AR ag 8, ABHD5 PLIN5 PPI 56*, ABHD5-PLIN5 conf 79* and HNF4 counter 66*.
CCn1c(SCC(=O)N/N=C/C=C/c2ccco2)nnc1-c1ccccc1 was read as TLR9-MyD88 inh 0, NOD2-RIPK2 inh 3, TLR4-MyD88 BLA -5, Granule exo inh -1, B2AR ag -5, ABHD5 PLIN5 PPI 31*, ABHD5-PLIN5 conf 24* and HNF4 counter 44*.
For Cc1ccc(Cl)cc1NC(=O)C[n+]1ccc(Cc2ccc([N+](=O)[O-])cc2)cc1 the results were TLR9-MyD88 inh -13, NOD2-RIPK2 inh -2, TLR4-MyD88 BLA 3, Granule exo inh 0, B2AR ag 3, ABHD5 PLIN5 PPI 24*, ABHD5-PLIN5 conf 15 and HNF4 counter -2.
CC1(C)CC(C(CCN(Cc2ccccc2)C(=O)c2ccco2)c2ccc(F)cc2)CCO1 (configuration not stated) was read as TLR9-MyD88 inh -6, NOD2-RIPK2 inh 4, TLR4-MyD88 BLA -15, Granule exo inh 0, B2AR ag -3 and ABHD5 PLIN5 PPI 2.
`NC(=O)C1=C(c2ccccc2)c2ccccc2C1=O` gave TLR9-MyD88 inh -9, NOD2-RIPK2 inh 7, Granule exo inh -5, B2AR ag 14, ABHD5 PLIN5 PPI 74*, ABHD5-PLIN5 conf 93* and HNF4 counter 94*.
`O=C1NC[C@H](CCCCN2CCN(CCc3ccc(O)cc3)C(=O)C2=O)N(CCC2CCCCC2)C1=O` gave NOD2-RIPK2 inh 0, Granule exo inh 4 and ABHD5 PLIN5 PPI 5.
`CCOC(=O)CC(=O)CSc1nc2sc(C)cc2c(=O)n1Cc1ccco1` gave TLR9-MyD88 inh 9, NOD2-RIPK2 inh -3, TLR4-MyD88 BLA 3, Granule exo inh 6, B2AR ag -5 and ABHD5 PLIN5 PPI 0.
Screening O=C(/C=C/c1ccccc1Cl)c1cccnc1 returned TLR9-MyD88 inh -5, NOD2-RIPK2 inh -6, TLR4-MyD88 BLA 5, Granule exo inh 2, B2AR ag 3, ABHD5 PLIN5 PPI 71*, ABHD5-PLIN5 conf 100* and HNF4 counter 102*.
For O=C(OCC(=O)c1c[nH]c2ccccc12)c1ccc(F)c(S(=O)(=O)N2CCOCC2)c1 the results were TLR9-MyD88 inh -2, NOD2-RIPK2 inh 4, Granule exo inh 48 and ABHD5 PLIN5 PPI -3.
Screening O=C(N1CCCCC1)C1(S(=O)(=O)c2ccccc2)CC=CC1 returned TLR9-MyD88 inh -2, NOD2-RIPK2 inh -2, Granule exo inh 1, B2AR ag 4, ABHD5 PLIN5 PPI 33*, ABHD5-PLIN5 conf 2 and HNF4 counter 0.
For CCOC(=O)c1nn(-c2ccccc2)c(=O)c2c(N)scc12 the results were TLR9-MyD88 inh -3, NOD2-RIPK2 inh -5, TLR4-MyD88 BLA 2, Granule exo inh 2, B2AR ag -1, ABHD5 PLIN5 PPI 25*, ABHD5-PLIN5 conf -23 and HNF4 counter 95*.
Screening C#CCOCCOCCOCCNc1nc(N2CCN(C(=O)CCCCCCCCCCNC(=O)[C@H]([C@@H](C)CC)n3cc(CCCCCN)nn3)CC2)nc(N2CCN(C(=O)CCCCCCCCCCNC(=O)[C@H](CCCCN)n3cc(CCCC(=O)O)nn3)CC2)n1 returned TLR9-MyD88 inh 2, NOD2-RIPK2 inh 17, Granule exo inh -2, B2AR ag 30, ABHD5 PLIN5 PPI 39*, ABHD5-PLIN5 conf 10 and HNF4 counter -3.
`C[n+]1cccc(NC(=O)c2ccccc2)c1` gave NOD2-RIPK2 inh -9, Granule exo inh 19 and ABHD5 PLIN5 PPI -11.
For CN(Cc1ccccc1)/C(=N/O)c1cccc(Cl)c1 the results were TLR9-MyD88 inh 2, NOD2-RIPK2 inh 8, Granule exo inh -7, B2AR ag 6 and ABHD5 PLIN5 PPI -2.
Screening Cn1c(NCCN(CCO)CCCc2ccc([N+](=O)[O-])cc2)cc(=O)n(C)c1=O returned TLR9-MyD88 inh -2, NOD2-RIPK2 inh -5, Granule exo inh -2, B2AR ag -6, ABHD5 PLIN5 PPI 30*, ABHD5-PLIN5 conf 2 and HNF4 counter 2.
`COC(=O)c1ccc(/C=C/C(=O)c2ccc(OC)c(OC)c2)cc1` gave TLR9-MyD88 inh 6, NOD2-RIPK2 inh 7, TLR4-MyD88 BLA 3, Granule exo inh 5, B2AR ag 9, ABHD5 PLIN5 PPI 33*, ABHD5-PLIN5 conf 66* and HNF4 counter 61*.
Screening Cc1ccc(Cc2c(C3CCCCC3)nc3c4ccccc4ccn23)cc1 returned NOD2-RIPK2 inh -7, Granule exo inh -1 and ABHD5 PLIN5 PPI -12.
Screening CN(C)c1ccc(N=Nc2nc3ccccc3n2C)cc1 returned TLR9-MyD88 inh 1, NOD2-RIPK2 inh -3, Granule exo inh 7, B2AR ag 0, ABHD5 PLIN5 PPI 34*, ABHD5-PLIN5 conf 26* and HNF4 counter 46*.
Screening O=C(CCCN1C(=O)S/C(=C\C=C\c2ccccc2)C1=O)Nc1ccc(C(=O)O)cc1 returned TLR9-MyD88 inh -3, NOD2-RIPK2 inh -3, Granule exo inh 8, B2AR ag 0, ABHD5 PLIN5 PPI 34*, ABHD5-PLIN5 conf 19 and HNF4 counter 20*.

High-throughput results: PubChem BioAssay, several laboratories
